{"source": "PubChem BioAssay AID449762", "about": "(Southern Research Specialized Biocontainment Screening …, 2010)", "note": "In all, about 330,000 compounds went through this assay and about 1,900 (0.58%) were called active. Not shown: some 4% with an inconclusive outcome. Rule as the data show it: inconclusive = inhibition above about 70% without an active follow-up result; inactive = below that. The list is a sample of the results. Entries with a potency or affinity are not part of this list.", "data": [{"assay": "M. tuberculosis growth inhibition, HTS (AID 449762);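 also: bacterial growth assessed after seven days of incubation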", "settings": "M. tuberculosis H37Rv growth inhibition, 7H9 media; at 25 µM; hits give high values", "values": [{"smiles": "COc1ccc(NC(=O)C2CCCO2)cc1Cl", "note": "(centres undefined)", "inhibition": "55.9% (inactive)"}, {"smiles": "COc1cc(C(=O)NCCOc2ccc(Cl)cc2)ccc1OCc1c(C)noc1C", "inhibition": "-3.72% (inactive)"}, {"smiles": "CCCC(=O)Nc1ccc2c(c1)nc(CN1CCCC1)n2C", "inhibition": "-1.98% (inactive)"}, {"smiles": "Cc1cc(C)n2nc(C(=O)OC(C)C(=O)c3ccccc3)nc2n1", "note": "(centres undefined)", "inhibition": "7.53% (inactive)"}, {"smiles": "Cc1ccc(-c2cc(C(=O)NCCCn3ccnc3)c3cc(Br)ccc3n2)o1", "inhibition": "4.01% (inactive)"}, {"smiles": "O=C(NCCCn1ccnc1)c1cc(-c2cccnc2)nc2ccc(Br)cc12", "inhibition": "4.38% (inactive)"}, {"smiles": "COc1ccc(OCC(O)Cn2c(N)nc3c2c(=O)[nH]c(=O)n3C)cc1", "note": "(centres undefined)", "inhibition": "-6.1% (inactive)"}, {"smiles": "Cc1cc(C(=O)Nc2sc3c(c2C#N)CCC(C(C)(C)C)C3)no1", "note": "(centres undefined)", "inhibition": "-1.37% (inactive)"}, {"smiles": "CC1CCc2sc(-c3n[nH]c(=S)o3)cc2C1", "note": "(centres undefined)", "inhibition": "4.83% (inactive)"}, {"smiles": "Cc1[nH]c(C(=O)N/N=C/c2ccc(C(=O)O)cc2)c(C)c1C(=O)N/N=C/c1ccc(C(=O)O)cc1", "inhibition": "2.47% (inactive)"}, {"smiles": "N/C(=N\\OC(=O)N1c2ccccc2Sc2ccccc21)c1ccc(Br)cc1", "inhibition": "-4.44% (inactive)"}, {"smiles": "CCOC(=O)N1c2ccccc2Sc2ccccc21", "inhibition": "10.8% (inactive)"}, {"smiles": "O=C(O)C(Cc1cnc[nH]1)NS(=O)(=O)c1ccc(Cl)cc1", "note": "(centres undefined)", "inhibition": "0.91% (inactive)"}, {"smiles": "CN1CCN(C(=S)c2ccc(N(C)C)cc2)CC1", "inhibition": "-4.96% (inactive)"}, {"smiles": "O=[N+]([O-])c1cccc(/C=N/Nc2nccnc2Cl)c1", "inhibition": "-0.09% (inactive)"}, {"smiles": "COc1ccc(CN2CCC(N3CC(C)OC(C)C3)CC2)c(OC)c1", "note": "(centres undefined)", "inhibition": "1.06% (inactive)"}, {"smiles": "COc1cc(-c2ccc3oc(-c4ccsc4)c(C#CC4(O)CCCCC4)c3c2)cc(OC)c1OC", "inhibition": "51.2% (inactive)"}, {"smiles": "CCn1nnc2c(=O)oc3ccccc3c21", "inhibition": "28.6% (inactive)"}, {"smiles": "CC(C)n1nnc2c(=O)oc3ccccc3c21", "inhibition": "48% (inactive)"}, {"smiles": "CC1CC(C)CN(C(=O)Cn2nnc(-c3ccc(Br)cc3)n2)C1", "note": "(centres undefined)", "inhibition": "2.83% (inactive)"}, {"smiles": "CCOC(=O)Cn1c(C)cc(=O)c2cccc(C)c21", "inhibition": "16.2% (inactive)"}, {"smiles": "CCOC(=O)Cn1c(=O)cc(C)c2cccc(C)c21", "inhibition": "57.9% (inactive)"}, {"smiles": "COc1ccc(CC(=O)NCc2nnc(SCC(=O)Nc3ccccc3)n2C)cc1", "inhibition": "4.29% (inactive)"}, {"smiles": "O=C(NCC(=O)N1CCN(c2ccccc2O)CC1)c1ccccc1", "inhibition": "7.74% (inactive)"}, {"smiles": "CCCCCCC1CC(CCc2nc(=S)[nH][nH]2)C(=O)O1", "note": "(centres undefined)", "inhibition": "-0.55% (inactive)"}, {"smiles": "O=C(NCC1CCCCC1)c1cccc([N+](=O)[O-])c1", "inhibition": "4.44% (inactive)"}, {"smiles": "COC(=O)c1cc(C(=O)NCC2CCCCC2)cc([N+](=O)[O-])c1", "inhibition": "-5.46% (inactive)"}, {"smiles": "CCOC(=O)C1(CC2CC2)CCN(Cc2cc(Cl)c(O)c(OC)c2)CC1", "inhibition": "-1.14% (inactive)"}, {"smiles": "CCCCn1c(=O)c(C(=O)NCc2ccc(Cl)cc2)c(O)c2ccccc21", "inhibition": "13% (inactive)"}, {"smiles": "O=[N+]([O-])c1cc(C(F)(F)F)cc([N+](=O)[O-])c1N1CCCNCC1", "inhibition": "-2.74% (inactive)"}, {"smiles": "COc1ccc(N=Nc2ccc(O)c3ncccc23)cc1", "inhibition": "64.2% (inactive)"}, {"smiles": "Cc1ccc(N=Nc2ccc(O)c3ncccc23)cc1", "inhibition": "63.9% (inactive)"}, {"smiles": "COc1ccc(OCCNC(=O)CCCO)cc1", "inhibition": "-4.06% (inactive)"}, {"smiles": "Cc1ccsc1/C=N/NC(=O)c1ccc(Cn2cc(Br)cn2)o1", "inhibition": "-7.92% (inactive)"}, {"smiles": "O=C1Nc2cc(C(=O)NCC3CCCO3)ccc2S/C1=C/c1ccccc1F", "note": "(centres undefined)", "inhibition": "2.49% (inactive)"}, {"smiles": "COc1ccc(-c2csc(/C(C#N)=C\\c3ccc(OC)c([N+](=O)[O-])c3)n2)cc1", "inhibition": "11.1% (inactive)"}, {"smiles": "COc1ccc(-c2csc(/C(C#N)=C\\c3cccc([N+](=O)[O-])c3)n2)cc1", "inhibition": "9.75% (inactive)"}, {"smiles": "Cc1ccc(C#CC[N+]2(C)CCCCC2)cc1", "inhibition": "-6.71% (inactive)"}, {"smiles": "C#CC[N+]1(CC#Cc2ccc(C)cc2)CCCCC1", "inhibition": "6.8% (inactive)"}, {"smiles": "Cc1ccc(/C=N/Nc2nnc(Cc3ccccc3)c(=O)[nH]2)o1", "inhibition": "0.24% (inactive)"}, {"smiles": "CCOc1ccc(-c2cc(N)n(S(=O)(=O)c3cccc4nsnc34)n2)cc1", "inhibition": "-2.37% (inactive)"}, {"smiles": "O=C(NCC(c1ccco1)N1CCOCC1)C1CCCCC1", "note": "(centres undefined)", "inhibition": "1.93% (inactive)"}, {"smiles": "O=C(CSc1ncnc2nc[nH]c12)c1ccc([N+](=O)[O-])cc1", "inhibition": "-8.27% (inactive)"}, {"smiles": "Cn1cnc([N+](=O)[O-])c1Sc1ncnc2nc[nH]c12", "inhibition": "3.96% (inactive)"}, {"smiles": "COc1ccccc1C(=O)NC(=O)COC(=O)c1nc2nc(C)cc(C)n2n1", "inhibition": "-0.8% (inactive)"}, {"smiles": "CCc1cc2c(=O)c(-c3nc4ccccc4n3C)c(C(C)C)oc2c(CN2CCN(C)CC2)c1O", "inhibition": "3.5% (inactive)"}, {"smiles": "COc1ccc(N2C(=O)C(Cl)=C(Nc3ccccc3OC)C2=O)cc1", "inhibition": "-3.72% (inactive)"}, {"smiles": "CCOc1ccccc1NC1=C(Cl)C(=O)N(c2ccc(OC)cc2)C1=O", "inhibition": "-6.27% (inactive)"}, {"smiles": "O=S(=O)(c1ccc2ccccc2c1)N1CCN(CCO)CC1", "inhibition": "4.19% (inactive)"}, {"smiles": "Cc1ccc(S(=O)(=O)N(CC(=O)c2ccc(Cl)cc2)C(=O)N2CCN(C)CC2)cc1", "inhibition": "-5.16% (inactive)"}, {"smiles": "COc1cccc(CC(NC(C)=O)C(=O)NC2CCN(S(=O)(=O)c3cccc4ccccc34)CC2)c1", "note": "(centres undefined)", "inhibition": "1.8% (inactive)"}, {"smiles": "COC(=O)c1ccc(NC(=O)CSCc2ccccc2C)cc1", "inhibition": "21.9% (inactive)"}, {"smiles": "CCOc1ccccc1N1CCN(C(=O)c2cn(CC3CCCCC3)nn2)CC1", "inhibition": "53.5% (inactive)"}, {"smiles": "Cc1cccc(C)c1OCc1cc(C(=O)N2CCN(c3ccccc3)CC2C)no1", "note": "(centres undefined)", "inhibition": "61.7% (inactive)"}, {"smiles": "Cc1ccnc(NC(=O)c2ccc(Cl)c(NC(=O)c3ccccc3C)c2)c1", "inhibition": "-1.18% (inactive)"}, {"smiles": "O=C(Nc1ccon1)Nc1cccc(Cl)c1Cl", "inhibition": "-8.3% (inactive)"}, {"smiles": "Cc1cc(C(=O)Nc2nc3ccc(S(C)(=O)=O)cc3s2)c(C)o1", "inhibition": "-11.6% (inactive)"}, {"smiles": "Cc1ccc2cc(C(c3nnnn3CC3CCCO3)N3CCc4ccccc4C3)c(=O)[nH]c2c1", "note": "(centres undefined)", "inhibition": "11.1% (inactive)"}, {"smiles": "NS(=O)(=O)c1ccc(N=Nc2ccc(O)c3ncccc23)cc1", "inhibition": "-1.88% (inactive)"}, {"smiles": "Nc1ccc(N=Nc2ccccc2)c2ccccc12", "inhibition": "-11.4% (inactive)"}, {"smiles": "CCCC(=O)Nc1nnc(S(=O)(=O)N(CC)c2ccc(OC)cc2)s1", "inhibition": "6.35% (inactive)"}, {"smiles": "O=c1[nH]c2ccccc2nc1Cc1ccc([N+](=O)[O-])cc1", "inhibition": "1.98% (inactive)"}, {"smiles": "Cc1nn(C(C)C(=O)N2CCCC2)c(=O)c2nn(-c3ccccc3)c(C)c12", "note": "(centres undefined)", "inhibition": "4.45% (inactive)"}, {"smiles": "O=C([O-])c1cc(-c2ccccc2)cc(-c2ccccc2)[n+]1Cc1ccccc1", "inhibition": "2.25% (inactive)"}, {"smiles": "Cc1cc(-c2ccccc2)cc(C)[n+]1Cc1ccccc1", "inhibition": "4.78% (inactive)"}, {"smiles": "Cn1c(=O)cc(SCC(=O)N2CCOCC2)c2ccc(Cl)cc21", "inhibition": "-11.3% (inactive)"}, {"smiles": "Cn1c(=O)cc(SCC(=O)N2CCCC2)c2ccc(Cl)cc21", "inhibition": "3.77% (inactive)"}, {"smiles": "Cc1cccc(CCNC(=O)c2cc(S(=O)(=O)N3CCCC3)cn2C)c1", "inhibition": "-6.27% (inactive)"}, {"smiles": "Cc1ccc(/C=C/C(=O)OCC(=O)NC(=O)NCc2ccccc2)cc1", "inhibition": "-1.66% (inactive)"}, {"smiles": "Cc1ccc(C2C(C#N)=C(N)OC3=C2C(=O)CC(C)(C)C3)s1", "note": "(centres undefined)", "inhibition": "4.01% (inactive)"}, {"smiles": "CC1(C)CC(=O)C2=C(C1)OC(N)=C([N+](=O)[O-])C2c1cccs1", "note": "(centres undefined)", "inhibition": "3.64% (inactive)"}, {"smiles": "COC(C(=O)Nc1cccc(F)c1)c1ccccc1", "note": "(centres undefined)", "inhibition": "1.2% (inactive)"}, {"smiles": "COc1ccc(/C=C/C(=O)Nc2cc(S(=O)(=O)N3CCCCC3)ccc2N2CCCCC2)cc1OC", "inhibition": "6.87% (inactive)"}, {"smiles": "CCN1CCN(c2ccc(S(=O)(=O)N3CCCCC3)cc2NC(=O)/C=C/c2ccc([N+](=O)[O-])cc2)CC1", "inhibition": "67.1% (inactive)"}, {"smiles": "CCCCCNC(=O)c1ccc2c(c1)ncn2-c1ccc(OC)cc1", "inhibition": "13.7% (inactive)"}, {"smiles": "CCOc1ccc([C@@H]2CC=C(C(=O)O)[C@H](c3ccc(Cl)cc3)N2S(=O)(=O)c2ccc(C)cc2)cc1", "inhibition": "-1.26% (inactive)"}, {"smiles": "Cn1cc(CCNC(=O)CC2C(=O)NCCN2Cc2cccc(Oc3ccccc3)c2)cn1", "note": "(centres undefined)", "inhibition": "2.08% (inactive)"}, {"smiles": "CN(C)CCCNC1=CC(=O)CC(c2ccccc2)C1", "note": "(centres undefined)", "inhibition": "-4.95% (inactive)"}, {"smiles": "CCCCCNC1=CC(=O)CC(c2ccccc2)C1", "note": "(centres undefined)", "inhibition": "-1.58% (inactive)"}, {"smiles": "COc1ncnc2c1cnn2-c1ccccc1", "inhibition": "7.17% (inactive)"}, {"smiles": "C=CCOn1c(=O)c(-c2ccc(OCC)cc2)[n+]([O-])c2ccccc21", "inhibition": "6.39% (inactive)"}, {"smiles": "O=C(CCCSc1nc2ccccc2[nH]1)N1CCN(c2ccc([N+](=O)[O-])cc2)CC1", "inhibition": "-13.5% (inactive)"}, {"smiles": "CC(C)CCNC(=O)C1CCCN(S(=O)(=O)c2ccc(-n3cnnn3)cc2)C1", "note": "(centres undefined)", "inhibition": "1.26% (inactive)"}, {"smiles": "CCOC(=O)/C=C/C(=O)OCc1csc(CC(=O)Nc2ccccc2C)n1", "inhibition": "-12.3% (inactive)"}, {"smiles": "C/C=C/C(=O)OCc1csc(CC(=O)Nc2ccccc2C)n1", "inhibition": "-2.53% (inactive)"}, {"smiles": "Cc1cc(NC(=O)/C(C#N)=C/c2ccc(-c3cccc(C(F)(F)F)c3)o2)n(-c2ccccc2)n1", "inhibition": "9.74% (inactive)"}, {"smiles": "COc1ccc(OCC(=O)NNc2nc3ccccc3s2)cc1", "inhibition": "70% (inactive)"}, {"smiles": "COc1ccc2nc(NNC(=O)COc3ccccc3)sc2c1", "inhibition": "6.88% (inactive)"}, {"smiles": "CC(=O)NNc1nc2ccccc2s1", "inhibition": "-19.1% (inactive)"}, {"smiles": "O=C(NNc1nc2ccccc2s1)Nc1ccc(F)cc1", "inhibition": "7.66% (inactive)"}, {"smiles": "CCc1[nH]nc(C(=O)N2CCCC(C(=O)c3cccc(OC(C)C)c3)C2)c1C", "note": "(centres undefined)", "inhibition": "8.32% (inactive)"}, {"smiles": "CCOC(=O)Cn1nc(-c2ccc(C)cc2)ccc1=O", "inhibition": "-1.62% (inactive)"}, {"smiles": "COC(=O)c1ccc(C(=O)OC)c(NC(=O)CSc2ccccn2)c1", "inhibition": "45% (inactive)"}, {"smiles": "CCOC(=O)c1ccccc1NC(=O)CSc1cccc[n+]1[O-]", "inhibition": "-5.24% (inactive)"}]}]}
